This is an account of results in PubChem BioAssay (NCI).

Molecules are shown by their SMILES. The panel holds about 83,000 compounds, 20% with a hit somewhere; the sample as a whole holds those more often.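 Plates (96-well) were seeded with cells, treated with compound at one concentration, and incubated for 48 hours before percent growth was determined.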 Values without a mark were called inactive. The source made the active and inactive calls. How the source made its calls: active means growth percent below 10; inactive means the rest.

Test systems include NCI-H23 lung; NCI-H226 lung; NCI-H322M lung; HOP-62 NSCLC; NCI-H460 lung; HOP-92 NSCLC; NCI-H522 lung; A549/ATCC NSCLC; 786-0 renal; COLO 205 colon; DU-145 prostate; K-562 leukemia; MALME-3M melanoma; MDA-MB-231 breast; RXF 393 renal; SF-268 CNS; SF-295 CNS; SF-539 CNS; UACC-257 melanoma; M14 melanoma.
What all share (test): NCI-60 one-dose screen, 48 h (100 = growth as untreated, 0 = no growth, -100 = all killed)
Settings in all cases: 10 µM unless noted

Take `COc1ccc(C/C(C)=C(\c2ccc(Cl)cc2)c2ccc(OCCCN(C)C)cc2)cc1`: the growth with NCI-H23 lung is 88.1%; with NCI-H226 lung, 108%; in the test with NCI-H322M lung, 90.1%; in the test with HOP-62 NSCLC, 92.9%; with NCI-H460 lung, 56.6%; with HOP-92 NSCLC it was 52.9%. In addition, the growth with NCI-H522 lung is 89.1%; in the test with A549/ATCC NSCLC, 68.7%; with 786-0 renal it was 76.1%; in the test on COLO 205 colon, -66.7% (active); in the test with DU-145 prostate, 102%; in the test on K-562 leukemia it was -7.99% (active). Moreover, the growth is 80% in the test with MALME-3M melanoma; 83.3% in the test with MDA-MB-231 breast; 72.4% in the test on RXF 393 renal; 88.6% in the test with SF-268 CNS; 105% in the test with SF-295 CNS; 84.7% in the test on SF-539 CNS. In addition, the growth in the test on UACC-257 melanoma was 91.5%; with M14 melanoma, 48.7%.

In the case of `Cc1ccc(C(=O)c2ccc(CC(=O)N/N=C/c3cccc(O)c3O)n2C)cc1`, the growth is 45.4% in the test with NCI-H23 lung; 69.1% with NCI-H226 lung; 54.4% in the test with NCI-H322M lung; 49.9% in the test on HOP-62 NSCLC; 8.65% (active) with NCI-H460 lung; 56.3% in the test on HOP-92 NSCLC. The growth is 48.8% in the test on NCI-H522 lung; 58.7% with A549/ATCC NSCLC; 76.4% with 786-0 renal; 63% in the test on COLO 205 colon; 49.3% in the test with DU-145 prostate; 30.4% in the test on K-562 leukemia. Further, the growth in the test on MALME-3M melanoma was 58.7%; in the test with MDA-MB-231 breast it was 45.3%; in the test on RXF 393 renal, 29.7%; with SF-268 CNS, 37.2%; in the test on SF-295 CNS it was 83.5%; with SF-539 CNS, 33.8%. Further, the results for the growth in the test with UACC-257 melanoma and with M14 melanoma were 89.7% and 28.5%, respectively.

For `CN1c2ccccc2S(=O)(=O)n2c(SCC(=O)Nc3nc4ccc(F)cc4s3)nnc21`, the growth was 97.4% with NCI-H23 lung; 113% with NCI-H226 lung; 93.1% in the test with NCI-H322M lung; 103% with HOP-62 NSCLC; 103% in the test with NCI-H460 lung; 84.7% in the test with HOP-92 NSCLC. Further, the growth was 72.2% with NCI-H522 lung; 82.8% in the test with A549/ATCC NSCLC; 112% in the test on 786-0 renal; 114% in the test on COLO 205 colon; 125% in the test on DU-145 prostate; 116% in the test on K-562 leukemia. Further, the growth with MALME-3M melanoma was 98.8%; in the test with MDA-MB-231 breast, 103%; with RXF 393 renal, -23.2% (active); in the test on SF-268 CNS, 105%; in the test with SF-295 CNS, 124%; in the test on SF-539 CNS it was 108%. The results for the growth in the test with UACC-257 melanoma and with M14 melanoma were 86.2% and 100%, respectively.

With `Cc1cc(N2CCN(CC(=O)Nc3ccc4c(ccn4Cc4ccccc4)c3)CC2)nc(N2CCOCC2)n1`, the growth in the test on NCI-H23 lung was 83.8%; with NCI-H226 lung it was 84.3%; with NCI-H322M lung, 90.4%; in the test on HOP-62 NSCLC, 91.1%; in the test with NCI-H460 lung, 95.2%; in the test on HOP-92 NSCLC it was 45.4%. Further, the growth with NCI-H522 lung is 73.8%; with A549/ATCC NSCLC, 73.6%; in the test on 786-0 renal, 84.6%; in the test on COLO 205 colon it was 98.2%; in the test with DU-145 prostate it was 95.4%; with K-562 leukemia, 60.5%. Further, the growth in the test with MALME-3M melanoma is 85.7%; in the test on MDA-MB-231 breast, 93.4%; in the test with RXF 393 renal, 63.9%; with SF-268 CNS, 92.9%; in the test with SF-295 CNS, 84%; in the test on SF-539 CNS, 98.2%. The figures for the growth with UACC-257 melanoma and in the test on M14 melanoma were 80.2% and 90.1%, respectively.

`C[C@@H]1NC(=O)[C@H](Cc2ccccc2)N(Cc2cccnc2)C1=O`: the growth is 101% in the test with NCI-H23 lung; 90.4% with NCI-H226 lung; 109% with NCI-H322M lung; 94.8% in the test with HOP-62 NSCLC; 102% with NCI-H460 lung; 84.7% in the test with HOP-92 NSCLC. Besides, the growth was 95.9% with NCI-H522 lung; 94.6% in the test on A549/ATCC NSCLC; 90.3% with 786-0 renal; 105% in the test with COLO 205 colon; 108% in the test with DU-145 prostate; 89% in the test with K-562 leukemia. In addition, the growth in the test with MALME-3M melanoma was 101%; in the test on MDA-MB-231 breast, 97.3%; with RXF 393 renal, 108%; with SF-268 CNS, 104%; in the test on SF-295 CNS it was 97%; in the test with SF-539 CNS, 101%. In addition, the growth in the test on UACC-257 melanoma is 91.7%; with M14 melanoma it was 93.8%.

`O=C1c2cccnc2C(=O)c2c1c(C(=O)OCCc1ccccn1)c1ccccn21`: the growth in the test on NCI-H23 lung was -55.8% (active); in the test on NCI-H226 lung, -50.1% (active); in the test with NCI-H322M lung, -53.3% (active); in the test with HOP-62 NSCLC, -79% (active); in the test on NCI-H460 lung it was -71% (active); in the test with HOP-92 NSCLC, 15.1%. Further, the growth in the test on NCI-H522 lung was -50.4% (active); with A549/ATCC NSCLC it was -65.9% (active); in the test with 786-0 renal, -63.2% (active); in the test on COLO 205 colon, -62.3% (active); with DU-145 prostate, -87.9% (active); in the test with K-562 leukemia it was -2.55% (active). Also, the growth with MALME-3M melanoma was -57.5% (active); with MDA-MB-231 breast, 5.98% (active); with RXF 393 renal, -46.6% (active); in the test with SF-268 CNS, -1.63% (active); in the test with SF-295 CNS, -50.9% (active); in the test on SF-539 CNS it was -57.2% (active). Besides, the growth with UACC-257 melanoma is -53.2% (active); in the test with M14 melanoma, -70.5% (active).

Take `O=C1CCC(C(=O)N/N=C/c2cc(F)ccc2F)N1` (stereo not given): the growth with NCI-H23 lung was 95.3%; in the test on NCI-H226 lung, 99.2%; with NCI-H322M lung, 99.7%; with HOP-62 NSCLC it was 103%; in the test with NCI-H460 lung, 101%; with HOP-92 NSCLC, 95.4%. The growth was 93.7% in the test with NCI-H522 lung; 97.6% with A549/ATCC NSCLC; 103% in the test with 786-0 renal; 110% with COLO 205 colon; 110% in the test on DU-145 prostate; 97.1% in the test with K-562 leukemia. Besides, the growth was 95.1% with MALME-3M melanoma; 111% in the test on MDA-MB-231 breast; 108% with RXF 393 renal; 97.2% in the test on SF-268 CNS; 99.5% in the test with SF-295 CNS; 101% in the test with SF-539 CNS. Moreover, the growth was 103% with UACC-257 melanoma and 104% with M14 melanoma.
